# In the library only some 1.1% were active in any assay of this set; here they are far more common.
# CtBP-E1A blk: blocks the CtBP interaction with E1A | AlphaScreen GST-E1A/His-CtBP binding, 1536-well; stronger effect = lower value | activity change, % (no concentration beside the values) | actives 0.49% (n = 340,000); also: % is scaled to controls: 0 for no effect and ±100 for the full control effect
#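 Homogeneous bead-based format: GST-tagged E1A captured on glutathione donor beads, His-tagged CtBP on nickel acceptor beads; compounds precede bead addition by 2 h at 37 °C.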
# Six1-Eya2 blk: Six1/Eya2 interaction inhibition; Q15475+O00167; activity change, % (concentration not given with the values); AlphaScreen GST-Six1/His-Eya2 binding, biochemical; stronger effect = lower value; AID 651725; actives 0.56% (n = 360,000); also: % is scaled to controls: 0 for no effect and ±100 for the full control effect
#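 AlphaScreen luminescence read after one hour at 37 °C in darkness. Pin-transferred compounds met GST-Six1 and His-Eya2 protein (5X stock 250 nM/500 nM) plus glutathione donor and Ni-chelate acceptor beads (5X, 50 ug/mL).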
# uPA surface inh: blocks generation of uPA at the cell surface | cell surface uPA generation assay, qHTS | Potency, µM (highest dose often 38.3 µM), inactives show at the top dose activity change, negative = inhibition, most hits filed as inhibitors | actives 0.31% (n = 330,000); active = well fitted inhibition curve with a large enough effect; inconclusive = small, poorly fitted or top-dose-only effect; inactive = no such curve, though single readings can be large or run the other way; tested in mouse RAW 264.7 cells; also: potency is read from the fitted curve at half-maximal effect; % is scaled to controls: 0 for no effect and ±100 for the full control effect; nearly all actives have a fitted effect of over 55% in size
# MBNL1 CUG block: inhibitors of human MBNL1 binding to CUG repeat RNA | TR-FRET MBNL1-His/biotin-(CUG)12 binding, 665/545 ratio | Q9NR56 | actives 0.036% (n = 280,000) | Potency, µM (titrated, usually from 57.5 µM), for the others: at the highest dose activity change, negative = inhibition, actives largely listed as inhibitors; active = well fitted inhibition curve with a large enough effect in the signal ratio, with a control signal flat, not every such curve was filed as active; inconclusive = small, poorly fitted or top-dose-only effect, or effect the other way, or a change in a side signal; inactive = no such curve, though single readings can be large or run the other way; the % refers to the signal ratio; also: potency is read from the fitted curve at half-maximal effect; % is scaled to controls: 0 for no effect and ±100 for the full control effect
# Target sequence (Q9NR56 whole entry, looked up): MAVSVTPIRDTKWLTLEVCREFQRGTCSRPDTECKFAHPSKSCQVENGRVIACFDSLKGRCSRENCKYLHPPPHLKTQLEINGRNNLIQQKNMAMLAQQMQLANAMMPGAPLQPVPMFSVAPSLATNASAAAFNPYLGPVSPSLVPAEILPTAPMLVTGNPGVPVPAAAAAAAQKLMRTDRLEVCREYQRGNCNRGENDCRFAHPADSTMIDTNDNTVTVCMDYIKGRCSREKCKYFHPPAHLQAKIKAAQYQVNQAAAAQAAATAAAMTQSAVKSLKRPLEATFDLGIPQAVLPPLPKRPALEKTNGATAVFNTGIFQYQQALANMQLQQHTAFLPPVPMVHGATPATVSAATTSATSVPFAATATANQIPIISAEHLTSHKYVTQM
#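 TR-FRET readout: Ex 340 nm, 665/545 nm emission ratio, normalized to buffer-only (basal) and MBNL1-(CUG)12 controls. Complex of MBNL1-His with Biotin-(CUG)12, compounds 92 nM–58 uM, incubated 60 min at room temperature.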
# Mito fusion yeast: inhibitors of mitochondrial division or activators of mitochondrial fusion; S. cerevisiae fusion-defective mutant growth rescue, CellTiterGlo 48 h; Potency, µM (series often up to 46.1 µM), for the others: top-dose growth rescue (activation), actives largely listed as activators; actives 0.23% (n = 320,000); active = well fitted activation curve with a large enough effect; inconclusive = small, poorly fitted or top-dose-only effect; inactive = no such curve, though single readings can be large or run the other way; also: potency is read from the fitted curve at half-maximal effect; % of control where 0% means no effect; nearly all actives have a fitted effect of over 45% in size
#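 Growth-rescue viability read-out: after 48 h at the non-permissive 37C in glycerol/ethanol YPEG, yeast mitochondrial fusion mutants are measured by CellTiterGlo luminescence; compounds (23 nl pinned per well) restoring growth score as division inhibitors or fusion activators.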
# The depositor's hits bear a star; ? = inconclusive; · = not tested or not shown; ! = not active in a repeat; [ ] = dose if it differs, or a comment. Rule as the data show it, unless noted: active = activity change below about -65%; inconclusive = mostly about -30% to -63%; inactive = weaker than that.
SMILES,CtBP-E1A blk,Six1-Eya2 blk,uPA surface inh,MBNL1 CUG block,Mito fusion yeast
COC(=O)C1=C(c2ccccc2OCc2ccccc2)C[C@@H]2CC[C@H]1N2C(=O)NCCc1ccc(F)cc1,0.0,-0.4,?,·,8.91µM*
COc1ccc(-c2c([C@H]3[C@H]4C=CC[C@@H](C)[C@@H]4C(=O)N3Cc3ccccc3)ccc3ccccc23)cc1OC,-15.2,-23.3,?,-15.4%,-36.2%
CCN(CC)C(=O)c1ccc(NC(=O)Nc2ccccc2F)cc1,·,-6.4,4.47µM*,-3.8%,-32.0%
CCn1c(O)c(/C=N/NC(=O)c2ccncc2)c(=O)[nH]c1=S,·,-17.3,9.3%,·,6.4%
Cc1ccc(Nc2nc(N)nc(CCl)n2)c(C)c1,2.0,-6.9,3.98µM*,-7.1%,-4.8%
CCOc1ccc(N2C(=O)/C(=C/c3ccco3)C(=O)NC2=S)cc1,·,-81.0*,11.1%,12.2%,-1.6%
C=C[C@@H]1C[C@@]1(C)[C@@H](NP(=O)(c1ccccc1)c1ccccc1)c1ccccc1,4.0,-7.5,-16.7%,18.5%,17.8µM*
COc1ccc2nc(/N=C/c3c(O)n(-c4cccc(Cl)c4)c(=O)[nH]c3=O)sc2c1,?,-70.8*,-6.3%,-6.3%,5.8%
Cc1ccc(-c2cc(-c3ccc(C)cc3)[n+](-c3ccccc3)c(-c3ccc(C)cc3)c2)cc1,-5.4,-15.0,?,·,-39.3%
CCOC(=O)C1(Cc2ccc(Cl)cc2)CCN(C(C)Cc2ccc(O)c(OC)c2)CC1 (stereo unspecified),-9.4,-17.2,?,-1.5%,-12.7%
O=c1[nH]c(=S)[nH]c(O)c1N=Nc1ccc(-c2ccccc2)cc1[N+](=O)[O-],·,·,·,?,9.3%
Clc1ccc(Cn2ccnc2)cn1,10.1,43.7,23.1%,11.6%,-3.9%
Cn1ncnc2c(=O)n(C)c(=O)nc1-2,?,-2.7,1.12µM*,?,-16.5%
COc1ccc(-c2cn(Cc3ccc(C(=O)c4ccccc4)cc3)nn2)cc1,-26.2,-11.8,?,-1.4%,2.0%
O=[N+]([O-])c1ccc(CN2CCN(c3ccc(Cl)cc3)CC2)o1,-7.0,2.2,-1.9%,?,-8.3%
C=C1C(=O)O[C@@]23[C@H]1CC[C@@H](C)[C@@H]2CC[C@@]1(C)O[C@@H]31,7.4,6.3,?,·,·
O=C(NCC1CC1)c1cc([N+](=O)[O-])cc([N+](=O)[O-])c1,5.4,1.8,-2.3%,?,-14.4%
CN(CC(=O)Nc1ccc(Cl)c(C(F)(F)F)c1)C(=O)c1ccc(OCC2CCCO2)cc1 (stereo unspecified),-20.2,3.5,?,·,3.1%
C=CCn1c(-c2ccc([N+](=O)[O-])cc2)n[nH]c1=S,8.5,0.5,5.3%,?,-2.9%
Cn1nc([N+](=O)[O-])nc1Sc1cccc2cccnc12,·,-90.1*,?,?,0.5%
O=C(O)c1cc(O)c2c(c1)C(=O)c1cccc(O)c1C2=O,-84.1*,-73.5*,?,?,0.0%
CN(C(=O)CNC(=O)OCc1ccccc1)c1ccc(Br)cc1C(=O)c1ccccc1Cl,-21.8,-18.9,-8.7%,-2.3%,12.6µM*
c1ccc(CCCN2CCN(CCOC(c3ccccc3)c3ccccc3)CC2)cc1,?,-8.0,?,·,7.31µM*
CS(=O)(=O)Nc1cccc(C2=NN(C(=O)c3ccco3)C(c3cccs3)C2)c1 (stereo unspecified),-4.2,-10.5,?,?,-6.3%
CCCCC(=O)N/N=C/c1c(O)n(Cc2ccco2)c(=O)[nH]c1=O,?,-74.5*,0.1%,?,-7.4%
SMILES,CtBP-E1A blk,Six1-Eya2 blk,uPA surface inh,MBNL1 CUG block,Mito fusion yeast
CC(C)(C)C1CCc2sc(C(=O)NNC(=O)CCl)cc2C1 (stereo unspecified),17.6,3.8,?,·,23.3%
O=C(N/N=C/c1c(O)n(Cc2ccco2)c(=O)[nH]c1=O)c1ccccc1O,-89.1*,-86.8*,1.2%,4.3%,3.6%
COc1cc2c(cc1O)[C@@H]1Cc3ccc(OC)c(O)c3CN1CC2,?,-2.0,4.47µM*,·,-0.3%
O=[N+]([O-])c1ccc([N+](=O)[O-])c(Nc2ccc(N3CCOCC3)cc2)c1,·,-17.8,?,?,0.0%
COc1ccc(CN2Cc3cnnn3-c3ccccc3C2c2ccccc2)cc1 (stereo unspecified),-20.9,-8.0,?,·,·
O=C(CNC(=O)OCc1ccccc1)Nc1ccc(Br)cc1C(=O)c1ccccc1Cl,-5.0,-7.0,4.2%,-8.8%,0.1%
NC(Cc1ccc(Cl)cc1)c1csc(Nc2cnccn2)n1 (stereo unspecified),?,-71.6*,·,·,·
CCCCn1c(NS(=O)(=O)c2ccccc2)c(C(=O)OCC)c2nc3ccccc3nc21,-2.8,14.5,4.5%,4.7%,7.1%
N#CC1c2ccccc2-n2nncc2CN1Cc1cc(Cl)cc(Cl)c1 (stereo unspecified),-6.7,-18.7,4.47µM*,·,·
Clc1ccc(C(Cn2ccnc2)OCc2csc3c(Cl)cccc23)c(Cl)c1 (stereo unspecified),-23.9,-3.4,?,·,3.55µM*
Cn1cc(S(=O)(=O)N2CCc3ccccc32)cc1C(=O)NC(C)(C)C,3.4,0.1,?,2.4%,8.2%
COc1ccc(O)c(/C=N/NC(=S)Nc2cccnc2)c1,·,-89.6*,11.2µM*,7.3%,2.6%
COc1ccc(OC)c(N2C(=O)NC(=O)/C(=C\c3ccc([N+](=O)[O-])s3)C2=O)c1,?,-66.9*,4.8%,·,-3.9%
CCCCCCCCCCCCCC(=O)O[C@@H]1[C@@H](C)[C@@]2(O)[C@@H](C=C(CO)C[C@@]3(O)C(=O)C(C)=C[C@@H]23)C2C(C)(C)[C@@]21OC(C)=O (stereo partly specified),·,·,·,·,16.4µM*
Clc1ccc2c(c1)C(c1ccccc1Cl)=NCc1nnc(N3CCN(CCOc4ccccc4)CC3)n1-2,-10.7,-18.3,-16.5%,-16.1%,12.6µM*
O=C(N/N=C/c1c(O)n(Cc2ccc(F)cc2)c(=S)[nH]c1=O)c1ccncc1,-66.8*,?,4.4%,·,2.1%
C=C(COC(=O)CCC(=O)O)CC1CC(O)[C@]2(C)OC3CC4OC5C[C@]6(C)O[C@]7(C)CCC8OC9C[C@]%10(C)OC%11C(C)=CC(=O)OC%11CC%10OC9C[C@@H](C)C8OC7CC6O[C@]5(C)C/C=C\C4OC3CC2O1 (stereo partly specified),-0.9,5.4,14.0%,-9.2%,15.8µM*
CCc1ccc(N2C(=O)NC(=O)/C(=C\C=C\c3ccco3)C2=O)cc1,·,-8.2,8.91µM*,-3.7%,2.0%
C=CCC[C@H](Cc1ccc(F)cc1)C(=O)OC[C@H](Cc1c[nH]c2ccccc12)NC(=O)[C@@H](CC=C)CC(=O)NCCO,-1.9,-9.7,?,·,·
